Test results as given in the supplement of paper PMC4894684.
Structures can show the parent of a compound that is named as a salt. ± gives the standard deviation of the averaged measurements.

The compounds below were run on Toxoplasma gondii RH (in HFF) (assay: parasite growth relative to the screen mean (all compounds = 100%); higher = less inhibition of parasite growth). Details: 5 µM; 72 h; oxygen 21 %.
In short: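 Library compounds, held as 10 mM DMSO stocks, were pinned to 5 µM final onto confluent human foreskin fibroblasts in 96-well plates. The cells were infected within 2 h with RH β-Gal–GFP Toxoplasma (MOI 1:5), grown 72 h at 21% O2, and assayed for parasite number by CPRG β-Gal using in-plate standard curves. Growth is reported relative to the screen mean, in which all compounds = 100%, averaged over two screens, and CellTiter-Blue checked uninfected host-cell viability.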
Compound `CC[C@@H]1Cn2c(c3nc(-c4ccccc4)nc-3n(C)c2=O)N1` has a parasite growth of 96.8 ± 13%. For `CC1=C(/C=C/C(C)=C/C=C/C(C)=C/C(=O)O)C(C)(C)CCC1` [Retinoic acid], the parasite growth was 85 ± 12%. In the case of `Cc1nc2ccc(NC(=O)Nc3ccnc4cccnc34)cc2o1`, the parasite growth is reported as 88.83 ± 0.52%. In the case of `CC(=O)NCC(=O)N[C@H](CCC(=O)O)C(=O)O` [N-Acetylglycyl-D-glutamic acid], the parasite growth is reported as 132 ± 22%. `C[C@H](NC(=O)/C(C#N)=C/c1ccc(O)c(O)c1)c1ccccc1` [Tyrphostin B44, (+) enantiomer] was tested, and the parasite growth was 154 ± 41%. Compound `CC(C(O)c1ccc(O)cc1)N1CCC(Cc2ccccc2)CC1` (centres undefined) [Ifenprodil hemitartrate] has a parasite growth of 116 ± 4.3%. `COc1ccccc1N1CCN(CCCCNC(=O)c2ccc(-c3ccc(C(C)=O)cc3)cc2)CC1` was tested, and the parasite growth was 156 ± 28%. Work on `O=C1c2ccccc2C(Cc2ccncc2)(Cc2ccncc2)c2ccccc21` [XE 991 dihydrochloride] yielded a parasite growth of 34.3 ± 6.2%. Work on `Cc1nnc(-c2ccc3occ(-c4ccc([S+](C)[O-])cc4)c3c2)o1` (centres undefined) yielded a parasite growth of 83.7 ± 4.5%. With `C[C@@H]1C[C@H]2[C@@H]3CCC4=CC(=O)C=C[C@]4(C)[C@@]3(F)[C@@H](O)C[C@]2(C)[C@@]1(O)C(=O)CO` [Dexamethasone] the parasite growth was 141 ± 12%. With `NC(=O)N1c2ccccc2CC(O)c2ccccc21` (centres undefined) [Licarbazepine] the parasite growth was 122 ± 9.9%. `CC(C)NCC(O)c1ccc(O)c(O)c1` (centres undefined) [Isoproterenol hydrochloride] gave a parasite growth of 172 ± 14%. For `O=[N+]([O-])c1cc(Cl)ccc1S(=O)(=O)N1CCN(Cc2ccccc2)CC1`, the parasite growth was 130 ± 24%. `O=[N+]([O-])c1cc2nc(O)c(O)nc2cc1[N+](=O)[O-]` gave a parasite growth of 91.7 ± 27%. For `O=C(Nc1ccccc1)c1cc([N+](=O)[O-])ccc1Cl`, the parasite growth was 103 ± 18%. `CSc1cc2c(cc1C(F)(F)F)N(C(=O)Nc1cccnc1)CC2` was tested, and the parasite growth was 122 ± 30%. For `NS(=O)(=O)c1cccc2c1c([N+](=O)[O-])cc1nc(O)c(O)nc12`, the parasite growth was 144 ± 9.6%. Work on `Cc1cccc(/C=C/c2ccccc2)n1` yielded a parasite growth of 99.2 ± 63%. `OC1CCC(Nc2nc(-c3ccccc3)nc3[nH]ccc23)CC1` (centres undefined) was tested, and the parasite growth was 116 ± 3%. Compound `CCOC(=O)c1ncn2c1CN(C)C(=O)c1cc(F)ccc1-2` [Flumazenil] has a parasite growth of 84.5 ± 15%. `OCc1cc(C(O)CNCCCCCCOCCCCc2ccccc2)ccc1O` (centres undefined) [Salmeterol] was tested, and the parasite growth was 14.4 ± 11%. With `C[C@H]1O[C@H](O[C@H]2[C@H](O)[C@@H](O)[C@@H](O[C@H]3[C@H](O)[C@@H](O)C(O)O[C@@H]3CO)O[C@@H]2CO)[C@H](O)[C@@H](O)[C@@H]1N[C@H]1C=C(CO)[C@@H](O)[C@H](O)[C@H]1O` (some centres undefined) [Acarbose] the parasite growth was 114 ± 36%. In the case of `c1ccc(N2CCN(CCCOc3ccc4c(c3)OCO4)CC2)cc1` [BP 554 maleate], the parasite growth is reported as 127 ± 0.98%. In the case of `Cc1ccc(O)c(N=Nc2ccccc2)n1`, the parasite growth is reported as 92.5 ± 68%. `CN1[C@@H](CC(=O)c2ccccc2)CCC[C@H]1C[C@H](O)c1ccccc1` [Lobeline hydrochloride] was tested, and the parasite growth was 179 ± 40%. `O=C(O)COCCN1CCN(C(c2ccccc2)c2ccc(Cl)cc2)CC1` (centres undefined) [Cetirizine dihydrochloride] showed a parasite growth of 136 ± 34%. Compound `CCN(CC)CCCC(C)Nc1nc(C)cc(Nc2ccc3nc(C)cc(N)c3c2)n1` (centres undefined) has a parasite growth of 127 ± 2.7%. For `O=C(O)C1(C(=O)O)CCC1.[NH2-].[NH2-].[Pt+2]` [Carboplatin], the parasite growth was 136 ± 19%. In the case of `Cc1cc(/C(=C/Nc2ccc(Cl)cc2)C(=O)Nc2ccc(Cl)cc2)on1`, the parasite growth is reported as 139 ± 40%. In the case of `Nc1nc2c(cnn2CCc2ccccc2)c2nc(-c3ccco3)nn12`, the parasite growth is reported as 100 ± 39%. With `COc1cccc(/C=N/N=C/c2cccc(OC)c2)c1` the parasite growth was 135 ± 4.2%. `CO[C@@H]1[C@H](O)[C@@H](CO)O[C@H]1n1cnc2c(NC3CCCCC3)ncnc21` gave a parasite growth of 103 ± 24%. `CCC(NC(C)C)C(O)c1ccc(O)c2[nH]c(=O)ccc12` (centres undefined) [Procaterol hydrochloride] showed a parasite growth of 132 ± 21%. For `CN(C)CCC1(c2ccc(Cl)cc2)Cc2ccccc2C(=O)O1` (racemic) [(±)-AC 7954 hydrochloride], the parasite growth was 98.7 ± 67%. Work on `C[C@]12CC[C@@H]3c4ccc(O)cc4C[C@@H](CCCCCCCCC[S+]([O-])CCCC(F)(F)C(F)(F)F)[C@H]3[C@@H]1CC[C@@H]2O` (some centres undefined) yielded a parasite growth of 43.7 ± 11%. `Cn1cnc2c(NCc3ccccc3)nc(NCCO)nc21` [Olomoucine] gave a parasite growth of 127 ± 7.9%. `N[C@@H]1CCN(O)C1=O` gave a parasite growth of 97.4 ± 22%. For `CCc1c2c(nc3ccc(OC(=O)N4CCC(N5CCCCC5)CC4)cc13)-c1cc3c(c(=O)n1C2)COC(=O)[C@]3(O)CC`, the parasite growth was 59.8 ± 11%. Work on `Brc1c(NC2=NCCN2)ccc2nccnc12` yielded a parasite growth of 128 ± 24%.
